Screening data deposited in PubChem BioAssay by National Center for Advancing Translational Sciences (NCATS).
4-MU autofl: 4-MU region autofluorescence; AID 589; compound autofluorescence, 340/450 nm, 4-MU equivalents; active compounds read high; max dye-equivalent concentration, M; 59,000 compounds, 11% hits; in the data active means max dye-equivalent concentration above about 10 nM; inconclusive means mostly about 1.1 nM to 9.6 nM
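Compounds in 100 mM Tris, pH 8.0, incubated 15 min at room temperature, then fluorescence read at 340 nm excitation/450 nm emission. Signal converted to 4-MU dye-equivalent concentration using an on-plate six-point 4-MU standard curve.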
AID923: qHTS Assay for Allosteric/Competitive Inhibitors of Caspase-1: Spectroscopic Profiling in AFC Spectral Region; compound fluorescence, AFC spectral region (405/520 nm); 75,000 compounds, 1.1% hits; Potency, µM (series often up to 57.5 µM), for inactives: at the top dose fluorescence increase, usual class: activators; AID 923, 2007; further: potency means the concentration at half of the fitted maximal effect; 0% is about no effect
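Titrations up to 57 uM read every 20 sec for 3 min (405/520 nm) with 50 nM caspase 1 and 5 uM Ac-WEHD-AFC, pH 7.5 HEPES buffer. Fluorescence-vs-time intercept gave baseline, scaled against on-plate AFC standard.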
A350 autofl: compound fluoresces in the Alexa 350 spectral region; AID 590; 59,000 compounds, 11% hits; Compound autofluorescence, 340/450 nm, Alexa 350 dye-equivalents; active compounds read high; max dye-equivalent concentration, M; in the data active means max dye-equivalent concentration above about 10 nM; inconclusive means mostly about 1.1 nM to 9.6 nM
HSD17B inhib: HSD17B dehydrogenase inhibition | recombinant HSD17B10, NADH fluorescence kinetic | Potency, µM (series often up to 57.1 µM), for the others: at the top dose activity change, negative = inhibition, most hits filed as inhibitors | 75,000 compounds, 7.6% hits | Q99714;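 further: the protocol describes HADH2 (HSD17B10) and not the HSD17B4 of the title; potency means the concentration at half of the fitted maximal effect; on the % scale 0 is the no-effect control and ±100 the full control effect; nearly all actives have a fitted effect of over 70% in size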
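His-tagged E. coli-expressed HADH2 at 20 nM in 100 mM Tris-HCl pH 9.0 with 0.01 % Tween-20, preincubated 15 min with compound at room temperature. Reaction with 1 mM NAD+ and 90 uM beta-hydroxybutyryl coenzyme A; NADH fluorescence (360/450 nm) read kinetically over 4 min, last minus first point.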
HADH2 inhib: HADH2 (human) dehydrogenase inhibition; Q99714; recombinant HADH2, NADH fluorescence, beta-hydroxybutyryl-CoA; Potency, µM (titrated, usually from 57.1 µM), for inactives: at the highest dose activity change, negative = inhibition, usual class: inhibitors; 73,000 compounds, 3.4% hits; further: potency means the concentration at half of the fitted maximal effect; on the % scale 0 is the no-effect control and ±100 the full control effect; nearly all actives have a fitted effect of over 60% in size
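NADH fluorescence (ex 360/em 450 nm) read every 30 s for 4 min; activity taken as last-minus-first time point difference. Enzyme 20 nM, NAD+ 1 mM, beta-hydroxybutyryl-CoA 90 uM, pH 9.0 Tris buffer.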
GBA activity: human lysosomal glucosylceramidase modulation; P04062; purified enzyme, resorufin glucoside fluorescence (screen aimed at inhibitors), 20 min; Potency, µM; 48,000 compounds, 1.1% hits; AID 360; in the data active means potency below about 15 µM; inconclusive means mostly about 16 µM to 33 µM;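 further: potency means the concentration at half of the fitted maximal effect; the screen sought inhibitors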
Target sequence (P04062 whole entry, looked up): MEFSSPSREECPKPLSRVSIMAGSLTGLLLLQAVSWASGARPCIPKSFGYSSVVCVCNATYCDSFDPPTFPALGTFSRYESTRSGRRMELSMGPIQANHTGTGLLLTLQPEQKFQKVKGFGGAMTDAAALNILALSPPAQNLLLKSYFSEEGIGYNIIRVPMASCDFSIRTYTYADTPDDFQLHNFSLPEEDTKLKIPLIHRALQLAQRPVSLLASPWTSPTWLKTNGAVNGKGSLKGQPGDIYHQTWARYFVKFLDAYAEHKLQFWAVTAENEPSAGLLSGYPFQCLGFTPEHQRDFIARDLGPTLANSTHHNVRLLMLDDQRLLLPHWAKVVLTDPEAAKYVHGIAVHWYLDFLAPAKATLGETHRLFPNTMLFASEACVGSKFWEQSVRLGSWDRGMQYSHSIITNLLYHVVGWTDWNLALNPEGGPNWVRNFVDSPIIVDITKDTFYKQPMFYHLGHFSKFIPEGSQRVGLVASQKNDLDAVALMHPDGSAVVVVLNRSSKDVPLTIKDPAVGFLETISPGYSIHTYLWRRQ
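Compounds titrated against 0.2 nM normal enzyme, 30 uM resorufin beta-D-glucopyranoside substrate, citrate/phosphate buffer with taurocholate and tween-20, pH 5.9. Reaction ran 20 min at room temperature; fluorescence (Ex 548/Em 600) gave AC50.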
* = called active by the depositor; [ ] = another dose, or the depositor's remark. Compounds with a hit are over-represented: about 13% of the library has one in this group of screens. Unless noted, the call rests on the fitted dose curve; in most records, active means well fitted curve in the direction sought with a large enough effect; inconclusive means small, poorly fitted or top-dose-only effect, or another doubt; inactive means no such curve, though single readings can be large; an effect the other way counts as inactive or inconclusive.

Screening O=C(NCCN1CCOCC1)c1cc(-c2ccc(O)cc2)on1 returned AID923 2%, HSD17B inhib -1% and HADH2 inhib -19%.
CC(=O)c1oc2ccccc2c1NC(=O)COC(=O)c1ccc(-n2nc(C)cc2C)cc1 was read as 4-MU autofl inactive, AID923 2%, A350 autofl inactive, HSD17B inhib -3%, HADH2 inhib 1% and GBA activity >77.
CC[C@H]1NC(=O)c2cc(S(N)(=O)=O)c(Cl)cc2N1 was read as 4-MU autofl 7e-08M*, AID923 0%[25.7 µM], A350 autofl 6.2e-08M*, HSD17B inhib inconclusive and HADH2 inhib -13%[25.6 µM].
For CCn1c(SCc2nc3ccccc3nc2C)nnc1-c1cccs1 the results were 4-MU autofl inactive, AID923 1%, A350 autofl inconclusive, HSD17B inhib 2%, HADH2 inhib 19% and GBA activity >77.
`CC1=CC(C)(C)Nc2ccc(C)cc21` gave 4-MU autofl 1.6e-07M*, AID923 1%, A350 autofl 2.1e-07M*, HSD17B inhib 32µM*, HADH2 inhib 32µM* and GBA activity >77.
`N#CC(C(=O)NC1CCCCC1)c1nc2ccccc2nc1N1CCN(c2ccccc2F)CC1` (stereo not given) gave 4-MU autofl inactive and A350 autofl inactive.
`COc1ccc(CN/C(C)=C(/C#N)C(N)=O)cc1OC` gave 4-MU autofl 1.3e-08M*, AID923 0%, A350 autofl 1.7e-08M*, HSD17B inhib 14%, HADH2 inhib -10% and GBA activity >77.
Cn1c(C(=O)N2CCN(c3ccccn3)CC2)cc2c(=O)n(C)c3ccccc3c21 was read as AID923 1%, HSD17B inhib 12% and HADH2 inhib inconclusive.
Screening COc1ccc(OC)c(-n2cnc3cc(C(=O)O)ccc32)c1 returned 4-MU autofl inactive, AID923 -1%, A350 autofl inactive, HSD17B inhib -7%, HADH2 inhib -19% and GBA activity >77.
`CCC(Sc1ccc2nnc(-c3cccnc3)n2n1)C(=O)O` (stereo not given) gave AID923 -2%, HSD17B inhib inconclusive and HADH2 inhib -16%.
`Cc1ccc(O)c(N)c1` gave AID923 0%, HSD17B inhib -23% and HADH2 inhib inconclusive.
CCCn1c(NC(=O)c2cccc(S(=O)(=O)N3CCCC3)c2)nc2ccccc21 was read as 4-MU autofl 3.3e-08M*, AID923 1%, A350 autofl 3e-08M*, HSD17B inhib inconclusive and HADH2 inhib inconclusive.
For COc1ccc2c(c1)c1c(n2C(C)=O)C(OC(C)=O)=NCC1 the results were 4-MU autofl 4.8e-08M*, AID923 5%, A350 autofl 5.3e-08M*, HSD17B inhib 25µM*, HADH2 inhib -13% and GBA activity >77.
CC(=O)c1ccc(C2C=CC(O)C(CO)O2)cc1 (stereo not given) was read as AID923 -3%[11.5 µM], HSD17B inhib 4µM* and HADH2 inhib 0%[11.4 µM].
For CCOc1cccc2cc(-c3csc(NC(=O)CCC(=O)N4CCN(C)CC4)n3)c(=O)oc12 the results were 4-MU autofl 1.7e-08M*, AID923 2%, A350 autofl 1.8e-08M*, HSD17B inhib -3%, HADH2 inhib 7% and GBA activity 12*.
Screening CN(C)S(=O)(=O)c1ccc(C(=O)Nc2nc(-c3cccs3)cs2)cc1 returned AID923 7%, HSD17B inhib inconclusive and HADH2 inhib 164%.
Screening COc1ccccc1C(=O)Nc1ccccn1 returned 4-MU autofl inactive, AID923 0%, A350 autofl inactive, HSD17B inhib -3%, HADH2 inhib 6% and GBA activity >77.
Screening CCc1ccc2oc(=O)cc(CN3CCC(C)CC3)c2c1 returned 4-MU autofl inactive, AID923 -1%, A350 autofl inactive, HSD17B inhib -3% and HADH2 inhib 6%.
For COc1cccc2c1C(=O)c1c(O)c3c(c(O)c1C2=O)C[C@](O)(C(=O)CO)C[C@H]3O[C@@H]1C[C@H](N)[C@H](O)[C@H](C)O1 the results were 4-MU autofl inactive, AID923 -1%[25.7 µM], A350 autofl inactive, HSD17B inhib 1%[25.6 µM] and HADH2 inhib -2%[25.6 µM].
For CC(NS(=O)(=O)c1ccc(OCC(=O)N2CCOCC2)cc1)c1ccccc1 (stereo not given) the results were 4-MU autofl inactive, AID923 1%, A350 autofl inactive, HSD17B inhib 3%, HADH2 inhib -1% and GBA activity >77.
Screening CSC1=Nc2sc3c(c2C2=NCCN12)CCCC3 returned 4-MU autofl inconclusive, AID923 -1%, A350 autofl inconclusive, HSD17B inhib 2%, HADH2 inhib 16% and GBA activity 6.4*.
Screening O=S(=O)(c1ccc(Br)s1)N1CCN(c2ccccn2)CC1 returned 4-MU autofl inactive, AID923 -2%, A350 autofl inactive, HSD17B inhib -8%, HADH2 inhib -4% and GBA activity >77.
For CC1CCN(c2nc3ccccc3nc2C(C#N)C(=O)NC2CCCCC2)CC1 (stereo not given) the results were 4-MU autofl inconclusive, AID923 17%, A350 autofl inconclusive, HSD17B inhib -3%, HADH2 inhib 13% and GBA activity >77.
Screening COc1ccc(-c2c(=O)n(OCc3ccccn3)c3ccccc3[n+]2[O-])cc1OC returned 4-MU autofl inactive, AID923 2%, A350 autofl inactive, HSD17B inhib -9%, HADH2 inhib inconclusive and GBA activity >77.
`Cc1cc(C)c2c(n1)nn1c(C3CC3)cc(C(F)(F)F)nc21` gave 4-MU autofl 1.4e-08M*, AID923 1%, A350 autofl 1.3e-08M*, HSD17B inhib -3%, HADH2 inhib -7% and GBA activity >77.
For CCCc1cc(C(=O)OC)c(NC(=O)OCC)s1 the results were 4-MU autofl inactive, AID923 2%, A350 autofl inactive, HSD17B inhib -9%, HADH2 inhib inconclusive and GBA activity >77.
CCOc1ccccc1NS(=O)(=O)c1ccc(Br)s1 was read as 4-MU autofl inactive, AID923 0%, A350 autofl inactive, HSD17B inhib 15%, HADH2 inhib 5% and GBA activity >77.
COc1nc(-c2ccccc2)ccc1-c1noc(-c2cccs2)n1 was read as 4-MU autofl 2.9e-08M*, AID923 4%, A350 autofl 2.3e-08M*, HSD17B inhib 4µM*, HADH2 inhib -30% and GBA activity inactive.
`Clc1ccc(Cn2ncc3c(N4CCCCC4)ncnc32)c(Cl)c1` gave 4-MU autofl inactive, AID923 -1%, A350 autofl inactive, HSD17B inhib 9%, HADH2 inhib 4% and GBA activity 11*.
For Nc1ncnc2c1nc(Br)n2[C@@H]1O[C@H]2COP(=O)(O)O[C@@H]2[C@H]1O the results were 4-MU autofl 2.6e-08M*, AID923 -1%, A350 autofl 2.4e-08M*, HSD17B inhib -4% and HADH2 inhib -9%.
